Here are results for 47 compounds from PubChem BioAssay AID504332 (National Center for Advancing Translational Sciences (NCATS), 2011).

The campaign covered roughly 350,000 compounds. About 31,000 (8.9%) were called active. Inconclusive results (about 15%) are left out. Shown is part of a subset that was picked to be rich in actives. Unmarked numbers belong to inactive results. Calls follow the shape of the dose curve; as a rule, active = well fitted inhibition curve with a large enough effect; inconclusive = small, poorly fitted or top-dose-only effect; inactive = no such curve, though single readings can be large or run the other way.
% is scaled to controls: 0 for no effect and ±100 for the full control effect; potency is read from the fitted curve at half-maximal effect.

Histone-lysine N-methyltransferase EHMT2 (Homo sapiens), sequence (Q96KQ7 913-1193 limits assumed): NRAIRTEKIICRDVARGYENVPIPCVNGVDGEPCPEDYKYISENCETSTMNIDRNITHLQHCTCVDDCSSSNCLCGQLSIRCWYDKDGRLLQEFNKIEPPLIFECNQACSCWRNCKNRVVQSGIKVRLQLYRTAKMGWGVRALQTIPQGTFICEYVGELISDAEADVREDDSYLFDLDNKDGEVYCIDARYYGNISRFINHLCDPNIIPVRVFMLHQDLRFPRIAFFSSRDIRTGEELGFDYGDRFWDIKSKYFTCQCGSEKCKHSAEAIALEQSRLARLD

The target of the assay is Histone-lysine N-methyltransferase EHMT2 (Homo sapiens) (UniProt Q96KQ7). In words: qHTS Assay for Inhibitors of Histone Lysine Methyltransferase G9a. Also: nearly all actives have a fitted effect of over 75% in size. The settings on record: G9a H3K9 monomethylation, AlphaScreen, 2 h; series mostly up to 59 µM; activity, negative = inhibition: at the top concentration. In outline:
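Methyltransferase reactions run at room temperature for 2 h (20 nM enzyme, 500 nM biotin-H3K9 peptide, 20 uM SAM) after a 15 min compound preincubation; product detected by AlphaScreen beads and anti-H3K9me1 antibody.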
In general terms: qHTS replaces the single test concentration by a dilution series.
With `COc1ccc(-c2nnc(SCc3cccnc3)o2)cc1`, the “activity, negative = inhibition” value was 7.22%.

For the compound `O=C(CSc1ccc(-c2ccc(F)cc2)nn1)Nc1ccc2c(c1)OCCO2`, the activity, negative = inhibition was -8.82% [at 102 µM].

With `Cc1ccc(Nc2nnc(-c3ccc(C)c(S(=O)(=O)N4CCCCC4)c3)c3ccccc23)cc1`, the “activity, negative = inhibition” value is 12.6%.

For the compound `Cc1ccccc1C(=O)NCc1nc(-c2ccc(Cl)cc2)no1`, the “activity, negative = inhibition” value is 12.2%.

Consider `COCCNC(=S)Nc1cc(S(=O)(=O)N2CCOCC2)ccc1N1CCCCC1`, for which the Potency is 2 µM (active).

For `O=C(/C=C/Sc1ncn[nH]1)c1ccc(Cl)cc1`, the Potency was 39.8 µM (active).

As for `Cc1ccc(-c2cc(C(=O)Oc3ccccc3Cl)no2)cc1C`, the “activity, negative = inhibition” value was 134%.

As for `O=C(N/N=C\c1cccnc1)c1cc(-c2ccccc2)nc2c(Cl)cccc12`, the “activity, negative = inhibition” value was 8.22% [at 102 µM].

For `Cc1ccc2nc(-c3cccnc3)c(NC3CCCC3)n2c1`, the “activity, negative = inhibition” value is 14.7%.

For the compound `COc1ccccc1C1/C(=C(/O)c2ccc(OC(C)C)cc2)C(=O)C(=O)N1c1cc(C)on1` (configuration not stated), the Potency was 1.26 µM (active).

For the compound `CCCc1ccc(OCC(=O)NNC(=S)NC(=O)c2ccco2)cc1`, the Potency was 2.24 µM (active).

Turning to `Brc1cccc(-c2nnn3c2nc(NC2CCCCC2)c2ccccc23)c1`, the “activity, negative = inhibition” value is 14.7%.

For the compound `COC(=O)c1ccccc1N=Nc1c(C)[nH][nH]c1=O`, the “activity, negative = inhibition” value is -41.6% [at 102 µM].

On to `CCc1ccccc1NC(=O)Cc1ccc(NC(=O)N2CCCCc3ccccc32)cc1`, for which the “activity, negative = inhibition” value was 0.663%.

In the case of `COc1ccc(NC(=O)CCNS(=O)(=O)c2ccc3c(c2)CCCC(=O)N3)cc1Cl`, the “activity, negative = inhibition” value was -13.5%.

Consider `O=[N+]([O-])c1ccc(O)c(/C=N/Nc2ccccc2[N+](=O)[O-])c1`, for which the Potency was 20 µM (active).

On to `CC1(c2ccccc2)NC(=O)N(CC(=O)Nc2cc(Cl)ccc2N2CCOCC2)C1=O` (configuration not stated), for which the “activity, negative = inhibition” value was 22.3% [at 0.501 µM].

With `Cc1ccc2nc(-c3ccncc3)cc(C(=O)Nc3ccc4c(c3)OCCO4)c2c1`, the “activity, negative = inhibition” value was -0.816%.

Consider `COc1ccccc1C(=O)NCCC(=O)NN1C(=O)NC2(CCCCC2)C1=O`, for which the Potency was 50.1 µM (active).

`Cc1ccc(S(=O)(=O)NCC(=O)Nc2ccc3c(c2)OCCO3)cc1`: the “activity, negative = inhibition” value is 28.1%.

As to `Cc1cccc(CS(=O)(=O)c2ncc(Cl)c(C(=O)Nc3ccc(F)cc3)n2)c1`, the Potency was 28.2 µM (active).

On to `O=C(Cn1nnc2ccccc2c1=O)NCc1ccc(Cl)cc1`, for which the activity, negative = inhibition was 13.5% [at 102 µM].

As for `COc1ccc(-c2cn3c(C)c(C(=O)Nc4cc(C)cc(C)c4)sc3n2)cc1`, the “activity, negative = inhibition” value is 4.02%.

With `O=C(NCc1ccccc1)C(=O)NCC(c1ccco1)S(=O)(=O)c1ccc(Cl)cc1` (configuration not stated), the “activity, negative = inhibition” value is -6.14%.

Turning to `Cc1cccn2c(=O)c3cc(C(=O)NC(C)c4ccccc4)c(=N)n(CCCO)c3nc12` (configuration not stated), the “activity, negative = inhibition” value was -1.26%.

For the compound `COCc1cc(C(C)=O)ccc1OC`, the “activity, negative = inhibition” value was -11.9% [at 12.7 µM].

As for `O=C(NCCN1CCOCC1)/C(=C/c1ccc(F)cc1)NC(=O)c1ccccc1`, the “activity, negative = inhibition” value is 8.68% [at 102 µM].

Consider `CC1CN(c2cc(=O)n(Cc3ccc(F)cc3)c(=O)[nH]2)CC(C)O1` (configuration not stated), for which the “activity, negative = inhibition” value was -5.92% [at 102 µM].

Take `O=C1NCCn2nc3ccccc3c21`: the activity, negative = inhibition is 16.4% [at 2.33 µM].

As to `O=C(Oc1cccc(C(=S)N2CCOCC2)c1)c1cccc(Cl)c1`, the “activity, negative = inhibition” value was -2.25% [at 102 µM].

As to `CC1CN(C(=S)Nc2ccc(Br)cc2Cl)CC(C)O1` (configuration not stated), the “activity, negative = inhibition” value was 20.9% [at 102 µM].

Consider `Cc1nc(Nc2ccc3c(c2)OCCO3)c2nnn(Cc3ccccc3Cl)c2n1`, for which the “activity, negative = inhibition” value is -29.1% [at 102 µM].

Take `Cc1ccccc1NC(=O)NCC1CCN(Cc2cccc(Cl)c2)CC1`: the activity, negative = inhibition was 2.62% [at 2.33 µM].

On to `Cc1n[nH]c(=O)nc1N/N=C/c1cccs1`, for which the activity, negative = inhibition is 16.1% [at 102 µM].

Turning to `Cc1ccn2c(Nc3ccc4c(c3)OCCO4)c(-c3ccc(C)s3)nc2c1`, the “activity, negative = inhibition” value was -39.1%.

As for `CCOc1ccc(C(O)Cc2nc3ccccc3n2C)cc1` (configuration not stated), the “activity, negative = inhibition” value was -10.2%.

As for `O=C(OCN1C(=O)c2ccccc2C1=O)/C(=C\c1ccco1)NC(=O)c1ccccc1`, the “activity, negative = inhibition” value is -8.62%.

For `CCN(CC)C(=O)c1nc[nH]c1C(=O)N(C)Cc1ccccc1`, the “activity, negative = inhibition” value was -4.89% [at 2.33 µM].

With `Oc1ccccc1-c1nc2ccc(Cl)cn2c1Nc1ccc2c(c1)OCCO2`, the “activity, negative = inhibition” value was 1.35%.

`CCc1nn(CC(=O)Nc2cc(C)cc(C)c2)c(=O)c2cc3sccc3n12`: the “activity, negative = inhibition” value was -17.4%.

As for `CN(C)c1ccc(C(CNC(=O)c2ccc(F)cc2)c2c[nH]c3ccccc23)cc1` (configuration not stated), the Potency was 10 µM (active).

Regarding `COc1ccccc1C1=Nc2cccc3cccc(c23)N1`, the activity, negative = inhibition was 39.6% [at 0.501 µM].

For `CCCCCC(=O)Nc1ccc(C(=O)N/N=C/c2ccc([N+](=O)[O-])cc2)cc1`, the activity, negative = inhibition was 6.96% [at 102 µM].

For the compound `O=C(Nc1cc2c3c(c1)C1CCCC1CN3CC1CCCC21)c1ccc([N+](=O)[O-])cc1` (configuration not stated), the Potency was 10 µM (active).

With `O=C(C1CCC(Cn2c(=O)c3sccc3n(Cc3ccccc3F)c2=O)CC1)N1CCCCC1` (configuration not stated), the “activity, negative = inhibition” value is -12.4%.

As for `COc1ccc(F)cc1S(=O)(=O)NCC(c1ccc2c(c1)OCO2)N1CCN(C)CC1` (configuration not stated), the Potency is 50.1 µM (active).

Take `CC(CN1CCC(n2nccc2NC(=O)C2CCCC2)CC1)c1ccccc1` (configuration not stated): the “activity, negative = inhibition” value was 39.2% [at 102 µM].
